From PubChem
The list is not random: actives were taken first. Their share in the collection is about 1.1%.
Tb PFK block: blocks T. brucei phosphofructokinase; O15648; Potency, µM (series often up to 57.5 µM), actives largely listed as inhibitors; 330,000 tested, 0.17% active; T. brucei PFK, ADP-Glo luminescence; further: nearly all actives have a fitted effect of over 60% in size
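Compounds were pin-transferred as a titration series up to 57 uM into substrate buffer (0.5 mM F6P, 0.1 mM ATP, pH 8.0), then 1.25 nM PFK was added and reactions ran 45 min before ADP-Glo detection.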
p53 reactivation: mutant p53 re-activation in reporter cells; H1299 p53-A138V BP100-luciferase reporter, luminescence, 24 h; Potency, µM (titrated, usually from 92.2 µM), usual class: activators; 320,000 tested, 0.063% active; further: nearly all actives have a fitted effect of over 45% in size
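H1299 (p53-null), stable ts p53-A138V + BP100-Luc; 1000 cells/well, Opti-MEM/10% FBS; cpd 4 pt, 1:5; 24 h, 37 deg C, 5% CO2; detection reagent 10 min RT; luminescence.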
RXFP1 antag: blocks the human relaxin receptor RXFP1 | Q9HBX9 | HEK293-RXFP1, relaxin-stimulated cAMP HTRF, 30 min; stronger effect = lower value | activity change, negative = inhibition, % at 57.5 µM | 350,000 tested, 0.59% active;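 active means activity change of -60% or lower, but not beyond a set lower limit; inconclusive means change between -60% and -40%, or beyond the set limit; inactive means change above -40%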
Target sequence (Q9HBX9 whole entry, looked up): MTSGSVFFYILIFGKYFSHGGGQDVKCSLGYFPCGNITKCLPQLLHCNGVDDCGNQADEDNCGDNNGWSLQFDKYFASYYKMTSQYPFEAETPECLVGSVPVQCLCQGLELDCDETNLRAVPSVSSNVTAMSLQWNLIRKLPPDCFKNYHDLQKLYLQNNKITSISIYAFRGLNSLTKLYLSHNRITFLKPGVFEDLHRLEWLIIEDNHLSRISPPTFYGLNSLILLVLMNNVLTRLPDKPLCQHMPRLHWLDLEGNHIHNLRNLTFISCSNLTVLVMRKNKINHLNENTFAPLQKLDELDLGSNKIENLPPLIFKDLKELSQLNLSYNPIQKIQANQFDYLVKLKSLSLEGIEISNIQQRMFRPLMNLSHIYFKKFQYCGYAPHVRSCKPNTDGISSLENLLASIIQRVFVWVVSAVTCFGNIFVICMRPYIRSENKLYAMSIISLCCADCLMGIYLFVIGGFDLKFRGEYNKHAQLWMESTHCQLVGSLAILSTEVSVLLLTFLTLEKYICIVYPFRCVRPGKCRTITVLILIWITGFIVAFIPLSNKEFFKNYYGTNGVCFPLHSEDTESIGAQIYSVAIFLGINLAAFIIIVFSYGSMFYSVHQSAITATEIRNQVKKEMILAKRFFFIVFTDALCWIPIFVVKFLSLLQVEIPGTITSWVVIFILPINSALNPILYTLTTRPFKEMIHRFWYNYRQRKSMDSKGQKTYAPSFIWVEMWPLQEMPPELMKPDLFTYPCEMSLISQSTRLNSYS
gsp ag: activates gsp, the McCune-Albright syndrome mutation. gsp mutant cells, cAMP HTRF, 30 min. Potency, µM (series often up to 76.9 µM), actives largely listed as activators. AID 624287. 340,000 tested, 0.13% active; active means well fitted activation curve with a large enough effect; inconclusive means small, poorly fitted or top-dose-only effect, or another doubt; inactive means no such curve, though single readings can be large or run the other way; cell line not stated here;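 further: phosphodiesterase inhibitor Ro 20-1724 added with compounds to block cAMP breakdown; nearly all actives have a fitted effect of over 60% in size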
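Cells stably selected in G418 were plated at 2000/well, grown 16-24 hr, then given compounds in DMSO with the PDE inhibitor […] (300 uM solution added) for 30 min at 37C; cAMP was read by HTRF.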
RXFP1 agonist: RXFP1 (human) receptor agonism; Potency, µM (titrated, usually from 57.5 µM), usual class: activators; AID 2676; Q9HBX9; HEK293T-RXFP1 cAMP TR-FRET, 30 min; response scale: percent of porcine relaxin response, buffer zero; 370,000 tested, 0.3% active; further: nearly all actives have a fitted effect of over 60% in size
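HEK293T cells stably expressing RXFP1 were pretreated with the PDE4 inhibitor Ro 20174, exposed to compounds for 30 min at 37C, lysed, and cAMP was read by TR-FRET. Data normalized to buffer (basal) and 29 nM porcine relaxin (100%).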
gsp antag: antagonists of gsp mutant (McCune-Albright syndrome). gsp-mutant cells, cAMP HTRF, 30 min. Potency, µM (highest dose often 76.9 µM), actives largely listed as inhibitors. 340,000 tested, 0.4% active. AID 624288; calls by dose curve; cell line not stated here;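 further: intracellular cAMP measured with PDE inhibitor Ro 20-1724 present during compound exposure; nearly all actives have a fitted effect of over 65% in size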
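HTRF cAMP measurement after 30 min RT detection following 30 min, 37C compound treatment alongside […] (added as 300 uM solution) in G418-selected cells seeded at 2000/well and grown 16–24 h.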
A number is an active result; i = inactive; ? = inconclusive; nt = no result given; [ ] = dose if it differs, or a comment. Unless noted, the call rests on the fitted dose curve; in most records, active means well fitted curve in the direction sought with a large enough effect; inconclusive means small, poorly fitted or top-dose-only effect, or another doubt; inactive means no such curve, though single readings can be large; an effect the other way counts as inactive or inconclusive.

SMILES | Tb PFK block | p53 reactivation | RXFP1 antag | gsp ag | RXFP1 agonist | gsp antag
CN=c1sc2ccccc2n1CC(O)COc1ccccc1 (stereo unspecified) | i | i | i | i | i | i
O=C(CCN1C(=O)/C(=C/c2ccc(F)cc2)SC1=S)NNC(=O)c1ccncc1 | i | i | i | i | i | ?
FC(F)(F)c1ccnc(N2CCN(Cc3cnc(-c4ccccc4)[nH]3)CC2)c1 | i | i | i | i[15.4 µM] | i | i
CCC1(C)Cc2c(sc3nc(SC)[nH]c(=S)c23)CO1 (stereo unspecified) | i | i | i | ? | 25µM | i
COC(=O)C1CCN(C(=O)c2oc3c(Cl)cc(C)cc3c2C)CC1 | i | 15.8µM | i | i | i | i
CC1CCCN(S(=O)(=O)c2ccc3c(c2)c(=O)nc2ccc(Cl)cn23)C1 (stereo unspecified) | i | i | i | ? | i | 39.8µM
Cc1ccc2nc(SCC(=O)Nc3ccc(F)cc3)nc(=O)n2c1 | i | i | i | 14.1µM | i | i
CSc1ncc(Cl)c(C(=O)Nc2nnc(SC/C=C/c3ccccc3)s2)n1 | i | i | i | ? | i | 35µM
CCCC(=O)Nc1c2c(nc3ccccc13)N(c1ccccc1)CC2 | i | i | i | i[15.4 µM] | i | i
CCCCNc1c(-c2cccc(-c3ccc(OC)cc3)c2)nc2ccc(C)cn12 | i | i | nt | nt | i | ?
CCOCCCn1c(SCC(=O)Nc2ccccc2OC)nc2ccccc2c1=O | i | i | i | i | i | i
COc1cc(C(=O)NC(=S)NCc2ccncc2)cc(OC)c1OC | nt | nt | i | i | nt | nt
O=C(COC(=O)CNC(=O)c1ccc(Cl)cc1Cl)NC1CCCCCCC1 | i | i | -61.2 | i[15.4 µM] | i | i
CCc1c(O)cc2n(c1=O)-c1ccc(Cl)cc1C2(C)C | i | i | i | ? | i | 44.7µM
Cc1c(C(=O)Nc2nnc(C3CC3)s2)oc2ccccc12 | i | 5.01µM | i | i | i | i
CCOC(=O)C1CCCCN1C(=O)c1oc2c(Cl)cc(C)cc2c1C (stereo unspecified) | ? | i | i | i[15.4 µM] | i | ?
COc1cc(NS(=O)(=O)c2ccc(C)cc2C)cc(OC)c1OC | i | i | i | ? | i | 35µM
FC(F)(F)c1nc(N2CCCC2)ncc1-c1nnnn1-c1ccccc1 | i | i | i | i | i | 35.5µM
Cc1[nH]n(-c2ccccc2)c(=O)c1C(c1ccc(O)c([N+](=O)[O-])c1)c1c(C)[nH]n(-c2ccccc2)c1=O | nt | nt | i | i | nt | 11µM
CC1=C(C(=O)Nc2cccc(C(=O)N3CCN(c4cccc(C(F)(F)F)c4)CC3)c2)SCCO1 | i | i | i | i | i | 50µM
O=C(C#Cc1ccccc1)c1ccc([N+](=O)[O-])cc1 | i | i | -61 | i[15.4 µM] | i | i
C/C(NC(=O)c1ccccc1F)=C1\C(=O)C[C@@H]2[C@H]1C2(C)C | i | 12.6µM | i | i | i | i
CCCC(=O)N1CCN(c2ccc(NC(=O)c3cc4ccccc4o3)cc2Cl)CC1 | i | i | ? | i | i | ?
S=c1nc(-c2ccc(Br)cc2)[nH]c2ccccc12 | i | i | i | ? | i | i
CCOc1ccc(Nc2nc(N)c(C(=O)c3ccccc3Cl)s2)cc1 | nt | nt | i | nt | 25µM | nt
SMILES | Tb PFK block | p53 reactivation | RXFP1 antag | gsp ag | RXFP1 agonist | gsp antag
Cc1cccc(CNC(=O)c2oc3c(c2C)-c2nn(Cc4cccc(Cl)c4)cc2CC3)c1 | nt | nt | ? | nt | i | nt
CCc1cc2cc3c(cc2nc1SCC(=O)Nc1c[nH]c(=O)[nH]c1=O)OCO3 | i | i | i | i | ? | i
O=C(Nc1ccc2nc(SCC(=O)N3CCCC3)sc2c1)c1cccc(Cl)c1 | nt | nt | i | nt | i | nt
Cc1ccccc1OCC(=O)Nc1ccc2nc(SCC(=O)N3CCCC3)sc2c1 | nt | nt | -86 | nt | i | nt
Cc1nc2ncnn2c(N2CCN(C(c3ccccc3)c3ccccc3)CC2)c1C | nt | nt | -116 | i | i | i
CCn1c(=O)cc(SCC(=O)NCCCN2CCC(C)CC2)c2ccccc21 | i | i | i | ? | i | i
Cc1nnc(-c2cccc(Br)c2)c2cn(-c3ccccc3Cl)nc12 | i | i | -63.5 | i | i | i
Cc1ccc(S(=O)(=O)Nc2ccccc2C(N)=O)cc1 | nt | nt | i | i | i | i
CCOc1ccc(NC(=O)CSc2nccn2C)cc1 | i | 44.7µM | i | i | i | i
Clc1ccc(OCc2nnc(SCCN3CCCCC3)n2Cc2ccco2)cc1 | i | i | i | i | i | i
COc1ccc(OCC(=O)N2CCN(C(=O)c3cccc(OC)c3OC)CC2)cc1 | nt | nt | nt | nt | i | nt
O=S(=O)(NCCc1csc2nc(-c3ccccc3)nn12)c1ccc(Cl)s1 | nt | nt | i | nt | i | nt
CC(=O)N1CCc2c(sc3c2c(=O)n(-c2ccccc2)c(=O)n3Cc2ccccc2Cl)C1 | i | i | i | i | i | i
O=C(CSCc1cccc(Br)c1)N=Nc1c(O)[nH]c2ccccc12 | i | i | i | i | i | i
O=C(COc1ccccc1F)Nc1cc(S(=O)(=O)Nc2cccc(Cl)c2)ccc1O | i | i | i | i | i | 35µM
COCCn1ccc2c(OCC(=O)Nc3cc(OC)ccc3OC)cccc2c1=O | i | i | i | i | i | ?
CC(C)[C@@H]1CC[C@@H](C)C[C@H]1OC(=O)C[n+]1cc(-c2ccc(Cl)cc2)n2c1CCCCC2 | i | i | -73.9 | i[15.4 µM] | i | i
Cc1ccccc1N=C1Nc2ccccc2CS1 | i | ? | i | i | i | i
COc1cc(/C=C2/C(=O)c3cccc([N+](=O)[O-])c3C2=O)c(Br)cc1O | ? | i | i | i | i | 35.5µM
CC(=O)Nc1ccc(/C(C)=N/NC(=O)C2CC2c2ccccc2)cc1 (stereo unspecified) | i | i | i | i | i | i
COc1ccc(C(=O)/C=C2/C(=O)Nc3ccccc32)c(OC)c1 | i | i | -86.1 | i[15.4 µM] | i | i
COc1ccc(C(c2c(C)[nH]n(C(N)=S)c2=O)C(C#N)C#N)cc1 (stereo unspecified) | i | i | i | i | i | i
CCN(Cc1ccc2c(c1)OCO2)C(=O)CSc1nc(C)nc2sc(C)c(C)c12 | i | i | i | i | i | 39.8µM
Cc1ccc(O)c(NC(=O)CCS(=O)(=O)c2nc(-c3cccs3)cc(C(F)(F)F)n2)c1 | nt | nt | i | nt | i | nt
CCc1nnc(NC(=O)c2nc(S(=O)(=O)Cc3cccc(C)c3)ncc2Cl)s1 | i | i | i | i[15.4 µM] | i | 16µM
COc1ccc(NC(=O)C2CCN(S(C)(=O)=O)CC2)c(OC)c1 | i | nt | i | i | i | i
